# According to PMC7862700, “An all-to-all approach to the identification of sequence-specific readers for epigenetic DNA modifications on cytosine”:
# Assays:
# Experiment in all cases: DAPPL (digital affinity profiling via proximity ligation, sequencing); 10 mM Tris-HCl pH 7.5, 50 mM NaCl, 1 mM DTT, 4% glycerol, room temperature, 30 min; GST-TFs on glutathione beads, 16-mer random dsDNA library, 0.1% formaldehyde crosslink after washing; high values mean tight binding
# FLI1 = biological target: T1, FLI1 (Homo sapiens, UniProt Q01543 1-452); conditions: protein: recombinant; tags: N-terminal GST; dsDNA, one strand shown
# T1 sequence: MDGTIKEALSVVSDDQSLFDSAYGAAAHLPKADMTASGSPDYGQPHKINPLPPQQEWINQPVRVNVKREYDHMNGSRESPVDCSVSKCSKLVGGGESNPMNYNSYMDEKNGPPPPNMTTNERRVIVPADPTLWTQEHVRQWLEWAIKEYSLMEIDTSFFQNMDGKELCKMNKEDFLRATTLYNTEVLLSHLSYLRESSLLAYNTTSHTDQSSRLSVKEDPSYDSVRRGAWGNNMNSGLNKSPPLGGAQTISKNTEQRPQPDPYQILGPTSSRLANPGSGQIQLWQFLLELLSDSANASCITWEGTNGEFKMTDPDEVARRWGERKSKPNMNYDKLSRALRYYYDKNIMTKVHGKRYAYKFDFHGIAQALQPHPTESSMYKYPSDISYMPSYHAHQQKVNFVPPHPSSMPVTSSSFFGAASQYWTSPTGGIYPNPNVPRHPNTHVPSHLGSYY
# Summary of the method: (§1)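 In yeast, human transcription factors were expressed with a GST fusion, then pulled down on glutathione beads and given DNA barcodes. Pooled with a tag-only sample, they were exposed to 200 nmole of a 16-mer random double-stranded DNA library (Tris/NaCl/DTT/glycerol buffer, room temperature, 30 min), washed, crosslinked with 0.1% formaldehyde, proximity-ligated using BsaI/T4 ligase for 1 h at 37 °C, PCR-amplified and read on an Illumina NextSeq500. Each hexamer's frequency of reads for a factor, divided by the matching frequency for the tag-only sample, gives the binding signal.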
# ELK1 = biological target: T2, ELK1 (Homo sapiens, UniProt P19419 1-428); conditions: protein: recombinant; tags: N-terminal GST; dsDNA, one strand shown
# T2 sequence: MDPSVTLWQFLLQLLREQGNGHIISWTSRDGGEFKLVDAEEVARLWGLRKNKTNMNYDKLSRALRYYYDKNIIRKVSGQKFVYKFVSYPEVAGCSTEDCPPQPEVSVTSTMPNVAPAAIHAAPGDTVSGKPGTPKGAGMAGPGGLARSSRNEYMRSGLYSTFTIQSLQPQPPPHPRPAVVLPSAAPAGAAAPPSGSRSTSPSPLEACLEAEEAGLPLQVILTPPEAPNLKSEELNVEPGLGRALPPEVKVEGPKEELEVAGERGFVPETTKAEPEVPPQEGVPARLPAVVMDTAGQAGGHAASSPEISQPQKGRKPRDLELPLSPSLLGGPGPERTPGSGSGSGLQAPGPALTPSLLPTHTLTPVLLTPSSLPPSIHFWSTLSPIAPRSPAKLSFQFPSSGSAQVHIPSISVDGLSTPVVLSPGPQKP
# Summary of the method: as §1
# GABPA = biological target: T3, GABPA (Homo sapiens, UniProt Q06546 1-454); conditions: protein: recombinant; tags: N-terminal GST; dsDNA, one strand shown
# T3 sequence: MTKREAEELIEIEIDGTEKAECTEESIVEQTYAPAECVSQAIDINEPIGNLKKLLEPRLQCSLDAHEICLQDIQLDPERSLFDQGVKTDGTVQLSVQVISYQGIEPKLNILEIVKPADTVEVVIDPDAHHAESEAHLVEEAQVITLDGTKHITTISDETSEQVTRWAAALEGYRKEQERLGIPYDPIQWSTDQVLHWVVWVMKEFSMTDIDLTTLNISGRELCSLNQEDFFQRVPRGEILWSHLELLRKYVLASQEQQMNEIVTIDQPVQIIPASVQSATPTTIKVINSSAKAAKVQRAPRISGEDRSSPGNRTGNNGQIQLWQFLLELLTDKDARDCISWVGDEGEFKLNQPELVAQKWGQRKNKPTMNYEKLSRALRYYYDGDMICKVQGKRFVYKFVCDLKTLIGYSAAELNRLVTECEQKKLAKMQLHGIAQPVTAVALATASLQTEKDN
# Summary of the method: as §1
# ERG = biological target: T4, ERG (Homo sapiens, UniProt P11308 1-479); conditions: protein: recombinant; tags: N-terminal GST; dsDNA, one strand shown
# T4 sequence: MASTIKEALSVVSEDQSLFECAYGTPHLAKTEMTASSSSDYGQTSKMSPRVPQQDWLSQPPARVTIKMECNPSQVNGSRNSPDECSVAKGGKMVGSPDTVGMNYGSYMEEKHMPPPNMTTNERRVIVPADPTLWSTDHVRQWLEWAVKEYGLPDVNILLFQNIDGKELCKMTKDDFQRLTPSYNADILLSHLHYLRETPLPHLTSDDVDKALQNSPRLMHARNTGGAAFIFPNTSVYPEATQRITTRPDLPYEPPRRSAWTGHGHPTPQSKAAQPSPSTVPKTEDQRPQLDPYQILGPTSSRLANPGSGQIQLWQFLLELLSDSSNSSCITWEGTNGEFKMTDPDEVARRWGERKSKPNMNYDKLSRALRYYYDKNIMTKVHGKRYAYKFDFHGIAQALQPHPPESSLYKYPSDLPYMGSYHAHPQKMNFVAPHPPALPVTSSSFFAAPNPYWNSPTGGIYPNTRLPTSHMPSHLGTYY
# Summary of the method: as §1
# ELF1 = ELF1 (Homo sapiens, UniProt P32519 1-619); conditions: protein: recombinant; tags: N-terminal GST; dsDNA, one strand shown
# Chain of ELF1 (P32519 whole entry): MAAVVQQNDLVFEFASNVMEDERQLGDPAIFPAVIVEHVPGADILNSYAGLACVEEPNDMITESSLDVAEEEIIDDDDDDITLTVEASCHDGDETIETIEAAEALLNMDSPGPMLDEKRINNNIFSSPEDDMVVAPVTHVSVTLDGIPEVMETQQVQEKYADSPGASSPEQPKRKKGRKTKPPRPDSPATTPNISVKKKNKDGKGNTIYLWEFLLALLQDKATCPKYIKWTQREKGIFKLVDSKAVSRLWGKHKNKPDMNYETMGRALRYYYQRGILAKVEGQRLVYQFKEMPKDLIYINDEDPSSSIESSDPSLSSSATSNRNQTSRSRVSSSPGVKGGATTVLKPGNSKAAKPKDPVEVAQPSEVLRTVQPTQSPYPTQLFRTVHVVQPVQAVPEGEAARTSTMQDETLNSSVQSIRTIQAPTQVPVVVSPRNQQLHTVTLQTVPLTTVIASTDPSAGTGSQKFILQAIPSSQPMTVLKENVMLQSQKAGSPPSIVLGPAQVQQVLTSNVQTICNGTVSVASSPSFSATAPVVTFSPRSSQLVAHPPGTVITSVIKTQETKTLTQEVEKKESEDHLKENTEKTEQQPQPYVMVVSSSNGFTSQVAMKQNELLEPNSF
# Summary of the method: as §1
# EHF = biological target: T5, EHF (Homo sapiens, UniProt Q9NZC4 1-300); conditions: protein: recombinant; tags: N-terminal GST; dsDNA, one strand shown
# T5 sequence: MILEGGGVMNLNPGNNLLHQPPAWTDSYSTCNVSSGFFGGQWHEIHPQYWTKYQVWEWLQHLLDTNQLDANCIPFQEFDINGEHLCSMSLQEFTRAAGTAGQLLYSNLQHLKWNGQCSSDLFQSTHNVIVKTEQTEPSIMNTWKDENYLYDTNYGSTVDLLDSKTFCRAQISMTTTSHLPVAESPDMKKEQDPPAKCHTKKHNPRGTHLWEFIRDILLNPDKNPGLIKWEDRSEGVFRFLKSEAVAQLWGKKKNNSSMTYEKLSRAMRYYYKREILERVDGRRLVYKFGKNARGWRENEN
# Summary of the method: as §1
# SPI1 = SPI1 (Homo sapiens, UniProt P17947 1-270); conditions: protein: recombinant; tags: N-terminal GST; dsDNA, one strand shown
# Summary of the method: as §1
# SPIB = SPIB (Homo sapiens, UniProt Q01892 1-262); conditions: protein: recombinant; tags: N-terminal GST; dsDNA, one strand shown
# Chain of SPIB (Q01892 whole entry): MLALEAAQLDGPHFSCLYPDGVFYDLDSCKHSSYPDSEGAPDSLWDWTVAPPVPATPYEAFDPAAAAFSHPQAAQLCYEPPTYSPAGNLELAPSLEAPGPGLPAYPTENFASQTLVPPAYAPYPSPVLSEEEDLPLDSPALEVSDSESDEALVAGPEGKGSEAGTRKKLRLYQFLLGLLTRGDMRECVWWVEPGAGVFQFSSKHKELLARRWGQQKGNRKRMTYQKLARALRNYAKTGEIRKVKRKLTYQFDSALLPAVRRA
# Summary of the method: as §1
# ELK3 = biological target: T6, ELK3 (Homo sapiens, UniProt P41970 1-407); conditions: protein: recombinant; tags: N-terminal GST; dsDNA, one strand shown
# T6 sequence: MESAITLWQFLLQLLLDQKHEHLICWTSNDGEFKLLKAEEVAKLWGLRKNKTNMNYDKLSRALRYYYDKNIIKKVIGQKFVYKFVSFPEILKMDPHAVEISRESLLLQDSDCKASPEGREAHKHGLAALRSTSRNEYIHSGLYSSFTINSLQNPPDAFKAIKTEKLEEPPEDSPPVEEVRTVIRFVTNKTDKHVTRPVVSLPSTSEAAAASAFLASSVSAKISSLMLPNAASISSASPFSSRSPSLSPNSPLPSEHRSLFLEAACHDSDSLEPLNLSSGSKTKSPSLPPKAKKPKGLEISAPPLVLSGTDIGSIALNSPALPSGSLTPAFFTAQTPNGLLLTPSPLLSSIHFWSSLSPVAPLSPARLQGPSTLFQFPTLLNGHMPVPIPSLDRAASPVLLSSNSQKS
# Summary of the method: as §1
# FEV = biological target: T7, FEV (Homo sapiens, UniProt Q99581 1-238); conditions: protein: recombinant; tags: N-terminal GST; dsDNA, one strand shown
# T7 sequence: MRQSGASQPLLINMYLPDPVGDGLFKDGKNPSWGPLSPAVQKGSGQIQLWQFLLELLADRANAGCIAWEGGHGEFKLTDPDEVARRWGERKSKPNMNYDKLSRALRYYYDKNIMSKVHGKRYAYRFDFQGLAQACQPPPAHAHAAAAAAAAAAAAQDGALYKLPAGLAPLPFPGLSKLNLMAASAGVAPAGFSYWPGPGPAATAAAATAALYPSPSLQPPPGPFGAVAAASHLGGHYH
# Summary of the method: as §1
# ETV5 = ETV5 (Homo sapiens, UniProt P41161 1-510); conditions: protein: recombinant; tags: N-terminal GST; dsDNA, one strand shown
# Chain of ETV5 (P41161 whole entry): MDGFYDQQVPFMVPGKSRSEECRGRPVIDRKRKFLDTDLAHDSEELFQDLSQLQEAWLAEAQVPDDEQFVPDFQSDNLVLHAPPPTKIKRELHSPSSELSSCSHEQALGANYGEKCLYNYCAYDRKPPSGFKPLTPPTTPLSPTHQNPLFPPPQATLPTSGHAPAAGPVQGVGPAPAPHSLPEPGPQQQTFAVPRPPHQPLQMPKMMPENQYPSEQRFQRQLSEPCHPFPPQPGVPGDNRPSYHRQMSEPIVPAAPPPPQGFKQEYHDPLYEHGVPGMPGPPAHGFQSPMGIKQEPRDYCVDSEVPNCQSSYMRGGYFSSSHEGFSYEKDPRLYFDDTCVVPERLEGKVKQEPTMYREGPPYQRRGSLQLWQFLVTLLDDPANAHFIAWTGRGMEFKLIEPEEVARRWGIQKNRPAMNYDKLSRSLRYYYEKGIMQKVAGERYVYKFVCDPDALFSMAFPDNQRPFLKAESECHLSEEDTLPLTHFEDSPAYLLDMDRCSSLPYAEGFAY
# Summary of the method: as §1
# HSF1 = HSF1 (Homo sapiens, UniProt Q00613 1-529); conditions: protein: recombinant; tags: N-terminal GST; chain copies: 3; dsDNA, one strand shown
# Chain of HSF1 (Q00613 whole entry): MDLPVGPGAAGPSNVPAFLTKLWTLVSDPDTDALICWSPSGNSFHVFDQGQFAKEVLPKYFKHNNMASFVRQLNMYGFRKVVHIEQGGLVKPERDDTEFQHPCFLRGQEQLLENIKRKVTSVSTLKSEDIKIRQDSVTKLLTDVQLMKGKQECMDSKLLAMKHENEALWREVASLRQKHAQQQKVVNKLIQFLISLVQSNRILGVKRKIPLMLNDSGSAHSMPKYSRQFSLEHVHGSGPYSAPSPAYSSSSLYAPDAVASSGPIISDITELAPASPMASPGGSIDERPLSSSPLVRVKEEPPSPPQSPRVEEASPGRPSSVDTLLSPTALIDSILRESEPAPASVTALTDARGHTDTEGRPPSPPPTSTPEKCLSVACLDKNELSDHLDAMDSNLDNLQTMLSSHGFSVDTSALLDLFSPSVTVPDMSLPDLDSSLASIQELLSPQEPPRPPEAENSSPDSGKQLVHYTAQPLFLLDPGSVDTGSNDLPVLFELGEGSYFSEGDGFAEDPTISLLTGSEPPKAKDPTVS
# Summary of the method: as §1
# SPIC = biological target: T8, SPIC (Homo sapiens, UniProt Q8N5J4 1-248); conditions: protein: recombinant; tags: N-terminal GST; dsDNA, one strand shown
# T8 sequence: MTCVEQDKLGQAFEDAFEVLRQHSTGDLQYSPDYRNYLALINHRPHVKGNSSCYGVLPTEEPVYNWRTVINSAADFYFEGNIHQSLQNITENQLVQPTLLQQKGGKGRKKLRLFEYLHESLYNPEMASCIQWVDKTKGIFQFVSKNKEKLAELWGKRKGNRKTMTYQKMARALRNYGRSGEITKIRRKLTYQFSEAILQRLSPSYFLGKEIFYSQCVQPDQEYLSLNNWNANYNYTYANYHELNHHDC
# Summary of the method: as §1
# ELF4 = ELF4 (Homo sapiens, UniProt Q99607 1-663); conditions: protein: recombinant; tags: N-terminal GST; dsDNA, one strand shown
# Chain of ELF4 (Q99607 whole entry): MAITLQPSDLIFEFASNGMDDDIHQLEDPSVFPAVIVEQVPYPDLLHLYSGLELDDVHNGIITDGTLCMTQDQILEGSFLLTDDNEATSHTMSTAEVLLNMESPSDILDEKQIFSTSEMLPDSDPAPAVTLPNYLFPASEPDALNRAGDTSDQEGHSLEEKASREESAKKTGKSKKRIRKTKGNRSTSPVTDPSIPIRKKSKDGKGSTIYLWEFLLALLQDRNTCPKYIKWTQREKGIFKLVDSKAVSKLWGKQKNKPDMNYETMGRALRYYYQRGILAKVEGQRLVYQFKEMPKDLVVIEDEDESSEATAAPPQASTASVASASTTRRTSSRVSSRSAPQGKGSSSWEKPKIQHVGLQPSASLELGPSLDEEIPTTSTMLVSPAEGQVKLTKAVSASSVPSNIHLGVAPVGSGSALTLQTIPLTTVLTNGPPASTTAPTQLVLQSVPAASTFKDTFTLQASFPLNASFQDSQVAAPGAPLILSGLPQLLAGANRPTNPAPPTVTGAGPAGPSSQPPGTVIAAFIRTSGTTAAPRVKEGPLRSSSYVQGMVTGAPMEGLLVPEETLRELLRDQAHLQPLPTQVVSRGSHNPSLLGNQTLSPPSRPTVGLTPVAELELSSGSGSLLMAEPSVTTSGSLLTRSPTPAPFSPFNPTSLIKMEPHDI
# Summary of the method: as §1
# ELK4 = biological target: T9, ELK4 (Homo sapiens, UniProt P28324-2 1-405); conditions: protein: recombinant; tags: N-terminal GST; dsDNA, one strand shown
# T9 sequence: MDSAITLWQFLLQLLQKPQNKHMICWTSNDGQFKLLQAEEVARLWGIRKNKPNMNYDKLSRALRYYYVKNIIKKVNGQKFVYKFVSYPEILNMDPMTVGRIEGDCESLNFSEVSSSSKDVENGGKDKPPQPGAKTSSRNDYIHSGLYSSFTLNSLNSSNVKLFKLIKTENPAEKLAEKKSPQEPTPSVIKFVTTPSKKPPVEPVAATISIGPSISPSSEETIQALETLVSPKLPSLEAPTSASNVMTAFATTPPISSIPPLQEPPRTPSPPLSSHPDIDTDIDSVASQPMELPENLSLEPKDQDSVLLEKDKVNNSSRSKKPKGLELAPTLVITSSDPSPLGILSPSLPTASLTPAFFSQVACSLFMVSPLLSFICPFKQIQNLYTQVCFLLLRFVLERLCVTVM
# Summary of the method: as §1
# ETV2 = biological target: T10, ETV2 (Homo sapiens, UniProt O00321 1-342); conditions: protein: recombinant; tags: N-terminal GST; dsDNA, one strand shown
# T10 sequence: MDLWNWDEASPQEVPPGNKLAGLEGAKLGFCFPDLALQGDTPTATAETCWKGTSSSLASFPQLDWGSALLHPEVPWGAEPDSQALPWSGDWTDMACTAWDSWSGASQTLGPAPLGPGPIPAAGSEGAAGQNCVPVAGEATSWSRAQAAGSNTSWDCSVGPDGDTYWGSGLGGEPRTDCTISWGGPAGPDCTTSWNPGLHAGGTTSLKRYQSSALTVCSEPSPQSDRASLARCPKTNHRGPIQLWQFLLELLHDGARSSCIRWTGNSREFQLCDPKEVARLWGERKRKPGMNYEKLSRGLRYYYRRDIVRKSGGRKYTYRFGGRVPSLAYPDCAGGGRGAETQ
# Summary of the method: as §1
# ELF3 = biological target: T11, ELF3 (Homo sapiens, UniProt P78545 1-371); conditions: protein: recombinant; tags: N-terminal GST; dsDNA, one strand shown
# T11 sequence: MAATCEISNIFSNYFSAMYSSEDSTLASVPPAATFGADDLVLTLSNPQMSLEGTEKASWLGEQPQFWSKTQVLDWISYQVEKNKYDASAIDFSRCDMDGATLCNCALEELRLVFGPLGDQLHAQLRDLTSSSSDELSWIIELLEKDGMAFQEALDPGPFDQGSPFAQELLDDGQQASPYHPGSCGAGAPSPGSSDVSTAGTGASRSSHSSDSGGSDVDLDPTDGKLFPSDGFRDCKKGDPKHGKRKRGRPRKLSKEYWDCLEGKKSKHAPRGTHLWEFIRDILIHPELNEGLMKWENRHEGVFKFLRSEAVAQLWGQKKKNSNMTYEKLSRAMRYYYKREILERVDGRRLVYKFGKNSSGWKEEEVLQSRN
# Summary of the method: as §1
# CRX = CRX (Homo sapiens, UniProt O43186 1-299); conditions: protein: recombinant; tags: N-terminal GST; dsDNA, one strand shown
# Chain of CRX (O43186 whole entry): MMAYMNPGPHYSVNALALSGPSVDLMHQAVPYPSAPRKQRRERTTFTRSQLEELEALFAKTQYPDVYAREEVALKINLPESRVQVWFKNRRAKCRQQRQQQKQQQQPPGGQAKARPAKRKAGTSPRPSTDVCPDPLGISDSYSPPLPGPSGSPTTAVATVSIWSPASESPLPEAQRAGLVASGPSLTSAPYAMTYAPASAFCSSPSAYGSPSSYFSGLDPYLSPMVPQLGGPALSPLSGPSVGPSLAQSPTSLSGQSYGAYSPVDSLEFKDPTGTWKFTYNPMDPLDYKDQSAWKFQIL
# Summary of the method: as §1
# ETV1 = ETV1 (Homo sapiens, UniProt P50549 1-477); conditions: protein: recombinant; tags: N-terminal GST; dsDNA, one strand shown
# Chain of ETV1 (P50549 whole entry): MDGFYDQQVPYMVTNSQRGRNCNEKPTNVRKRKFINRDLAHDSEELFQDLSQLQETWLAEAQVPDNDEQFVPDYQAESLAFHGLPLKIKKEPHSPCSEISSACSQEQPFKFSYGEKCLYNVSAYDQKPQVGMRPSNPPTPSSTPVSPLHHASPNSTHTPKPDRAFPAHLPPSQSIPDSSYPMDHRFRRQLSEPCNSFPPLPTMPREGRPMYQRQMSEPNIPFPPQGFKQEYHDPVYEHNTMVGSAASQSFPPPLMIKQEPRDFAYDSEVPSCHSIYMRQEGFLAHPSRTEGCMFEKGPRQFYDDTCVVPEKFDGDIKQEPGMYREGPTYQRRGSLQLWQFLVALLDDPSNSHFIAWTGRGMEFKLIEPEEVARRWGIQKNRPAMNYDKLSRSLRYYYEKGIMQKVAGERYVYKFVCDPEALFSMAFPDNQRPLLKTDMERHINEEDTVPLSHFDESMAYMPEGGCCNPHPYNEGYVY
# Summary of the method: as §1
sequence,measurement,setting,value
CTAGAT,binding signal,FLI1,"1.13 fold enrichment (6-mer frequency, TF over GST control)"
same,binding signal,ELK1,"1.18 fold enrichment (6-mer frequency, TF over GST control)"
same,binding signal,GABPA,"1.23 fold enrichment (6-mer frequency, TF over GST control)"
same,binding signal,ERG,"1.12 fold enrichment (6-mer frequency, TF over GST control)"
same,binding signal,ELF1,"1.15 fold enrichment (6-mer frequency, TF over GST control)"
same,binding signal,EHF,"1.17 fold enrichment (6-mer frequency, TF over GST control)"
same,binding signal,SPI1,"1.2 fold enrichment (6-mer frequency, TF over GST control)"
same,binding signal,SPIB,"1.17 fold enrichment (6-mer frequency, TF over GST control)"
same,binding signal,ELK3,"1.16 fold enrichment (6-mer frequency, TF over GST control)"
same,binding signal,FEV,"1.13 fold enrichment (6-mer frequency, TF over GST control)"
same,binding signal,ETV5,"1.19 fold enrichment (6-mer frequency, TF over GST control)"
same,binding signal,HSF1,"2.7 fold enrichment (6-mer frequency, TF over GST control)"
same,binding signal,SPIC,"1.16 fold enrichment (6-mer frequency, TF over GST control)"
same,binding signal,ELF4,"1.16 fold enrichment (6-mer frequency, TF over GST control)"
same,binding signal,ELK4,"1.17 fold enrichment (6-mer frequency, TF over GST control)"
same,binding signal,ETV2,"1.17 fold enrichment (6-mer frequency, TF over GST control)"
same,binding signal,ELF3,"1.15 fold enrichment (6-mer frequency, TF over GST control)"
same,binding signal,CRX,"1.83 fold enrichment (6-mer frequency, TF over GST control)"
same,binding signal,ETV1,"1.17 fold enrichment (6-mer frequency, TF over GST control)"
